An excerpt weighted towards active compounds, which were near 3.4% of everything screened.
Env fusion inh: inhibitors of HIV Env-mediated cell fusion; HeLa-JRFL Env/CEM21 cell fusion, luciferase; inhibition, % at 12.3 µM; actives 1.1% (n = 360,000);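 active = mean replicate inhibition score of at least 50 and every replicate individually at or above 50; inconclusive = only one of the two criteria met; inactive = mean below 50 and not all replicates reaching 50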;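 note: 0% = plate neutral controls and 100% = maraviroc near 300 nM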
miR-122 sensor: inhibitors of miR-122 in Huh7 cells | activation (reporter increase), % at 12.5 µM | actives 0.3% (n = 340,000) | AID 602342 | Huh7 miR-122 Renilla luciferase sensor, 48 h; neutral wells = 0, positive control = 100;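 active = mean replicate activation score at least 90 and every replicate individually at or above 90; inconclusive = only one of the two criteria met; inactive = neither criterion met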;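 note: higher luciferase means less miR-122 activity so hits act as miR-122 inhibitors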
MITF act: MITF TRPM1 promoter activation in melanoma cells; SK-MEL-5 TRPM1-promoter luciferase, 24 h; % of positive control, neutral wells = 0; activation, % at 12.5 µM; actives 0.75% (n = 300,000);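 active = mean activation of at least 80% with every replicate also reaching 80%; inconclusive = mean reaches 80% but some replicate falls short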;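 note: 0% = neutral control wells and 100% = parthenolide positive control wells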
esBAF inh: SWI/SNF esBAF complex inhibition | mouse ES cells, Bmi1-luciferase knock-in reporter, 24 h; 100% = twice the neutral-well signal | reporter increase, % at 12.5 µM | actives 2% (n = 350,000) | AID 602393; in the data active = activation above about 40%; inconclusive = no clear call, values can overlap the other calls;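 note: 0% = median of the plate's neutral control wells and 100% = double that signal; a rise in the Bmi1 reporter signal indicates esBAF inhibition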
Wnt act: activators of Wnt/beta-catenin signaling | activation, % at 9.35 µM | actives 1.2% (n = 300,000) | Wnt/beta-catenin reporter cell assay, activator, plate reader; in the data active = activation above about 30%, passing the limit was not always enough; inconclusive = no clear call, values can overlap the other calls;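 note: 0% = neutral control wells and 100% = positive control wells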
The depositor's hits bear a star; [ ] = another dose, or the depositor's remark.

NNC(=O)c1ccc(N2CCc3ccccc32)c([N+](=O)[O-])c1 was read as Env fusion inh 9.5, miR-122 sensor 1.3, MITF act -4.6, esBAF inh -11.7 and Wnt act -0.6.
COc1ccc(NC(=O)N[C@H]2CC[C@H](CCn3cc(C4(O)CCCC4)nn3)O[C@@H]2CO)cc1 was read as Env fusion inh -2.6[16.7 µM] and esBAF inh 5.3.
O=C(NCCc1ccc(F)cc1)NC12CC3CC(CC(C3)C1)C2 was read as MITF act 58.3, esBAF inh 71.5* and Wnt act 52.1*.
For O=C(N/N=C/c1ccc2nccnc2c1)c1ccccc1O the results were Env fusion inh -28.1 and Wnt act 37.6*.
Cc1ccnc(NC(=O)C2CC(=O)N(Cc3ccccc3)C2)c1 (configuration not stated) was read as Env fusion inh -18.3, MITF act 90.4*, esBAF inh 24.0 and Wnt act inconclusive.
`O=C(C[C@H]1C[C@@H]2c3cc(NC(=O)C4CCOCC4)ccc3O[C@@H]2[C@H](CO)O1)NCCN1CCCCC1` gave Env fusion inh -9.3[16.7 µM], miR-122 sensor 34.4[16.7 µM] and esBAF inh -13.2.
`Cc1ccc(Cl)c(OCC(=O)OCC(=O)c2ccc[nH]2)c1` gave MITF act -5.0, esBAF inh -1.2 and Wnt act 3.8.
`COc1ccc2cc(N3CCCC3=O)ccc2c1` gave Env fusion inh -53.8, miR-122 sensor -7.4, MITF act 42.1, esBAF inh 48.2* and Wnt act 3.7.
Screening CCCC(=O)Nc1ccc2c(c1)C(=O)N(C)C[C@@H](OC)[C@@H](C)CN(Cc1nccs1)[C@@H](C)CO2 returned Env fusion inh 57.6*[16.7 µM] and esBAF inh -5.7.
`Cc1cccc(Nc2nc(-c3ccc(O)cc3O)cs2)n1` gave Env fusion inh -439.7, esBAF inh 44.9* and Wnt act 18.6.
Screening COc1ccc(CN2CC(=O)N3[C@H]4c5cc(C)ccc5OC[C@@H]4[C@H](c4ccccc4)[C@]3(C)C2=O)cc1 returned Env fusion inh 5.6, miR-122 sensor -0.7, MITF act 12.4, esBAF inh 0.0 and Wnt act -4.6.
`COC(=O)c1ccc(Sc2nnnn2-c2ccccc2)c([N+](=O)[O-])c1` gave Env fusion inh 40.6, miR-122 sensor -8.3, MITF act -51.9, esBAF inh 45.9* and Wnt act -16.3.
Screening CC1CCN(C(=O)CN(c2ccc3c(c2)OCCO3)S(=O)(=O)c2ccccc2)CC1 returned Env fusion inh 4.7, miR-122 sensor 103.6*, esBAF inh 12.2 and Wnt act -0.3.
For Cc1ccc(S(=O)(=O)Nc2cccc(S(=O)(=O)N3CCCC3)c2)cc1C the results were Env fusion inh 3.2, miR-122 sensor 122.5*, MITF act 6.0, esBAF inh 7.5 and Wnt act 0.5.
Screening COc1cccc(-c2ccc3c(c2)[C@@H]2[C@@H](CCN2Cc2ccccc2OC)[C@@H](CO)N3)c1 returned miR-122 sensor 2.1[16.7 µM] and esBAF inh 0.6.
Screening CCNC(=O)c1ccc(NC(=O)CC2SC(N3CCCCC3)=NC2=O)cc1 (configuration not stated) returned Env fusion inh 8.1, miR-122 sensor 0.6, MITF act -4.6, esBAF inh -0.8 and Wnt act 1.0.
`Cn1c(-c2ccc3c(c2)OCO3)cc(=O)c2ccccc21` gave miR-122 sensor 11.6, esBAF inh -0.2 and Wnt act -1.4.
O=C(CCC1CCCCC1)Nc1ccccc1O was read as Env fusion inh -162.5, miR-122 sensor -22.8, MITF act 94.9*, esBAF inh 41.6* and Wnt act 25.0.
For Cc1ccc(NC(=O)c2cc3c(s2)CCCC3)cc1 the results were Env fusion inh -118.5, miR-122 sensor -2.5, MITF act 147.7*, esBAF inh inconclusive and Wnt act 60.6*.
`CCOC(=O)c1sc(NC(C)=O)cc1C` gave Env fusion inh -30.2, miR-122 sensor -4.7, MITF act 1.0, esBAF inh -1.1 and Wnt act 1.7.
Screening COCC(=O)N[C@H]1C=C[C@H](CC(=O)NCc2ccc(Cl)cc2)O[C@H]1CO returned Env fusion inh 13.9[16.7 µM] and esBAF inh 4.4.
`COc1ccc2c(c1)CCC1C2=NN(/C(C)=C\C(C)=O)C1c1ccc(F)cc1` (configuration not stated) gave Env fusion inh -14.5, MITF act 27.4 and Wnt act 52.0*.
O=S(=O)(Nc1cccc(-c2ccc(N3CCCCCC3)nn2)c1)c1ccccc1Cl was read as Env fusion inh -22.2, MITF act 2.9, esBAF inh 43.5* and Wnt act 5.5.
`COc1cc(/C=C2\CC/C(=C\c3cc(OC)c(OC)c(OC)c3)C2=O)cc(OC)c1OC` gave Env fusion inh 36.7 and MITF act -18.2.
`CC(C)NC(=O)Nc1ccc2c(c1)C(=O)N([C@H](C)CO)C[C@H](C)[C@@H](CN(C)C(=O)NC(C)C)OCCCC[C@@H](C)O2` gave Env fusion inh 12.2[16.7 µM] and miR-122 sensor 8.1[16.7 µM].
Screening O=S1(=O)c2ccc(Br)cc2N2CCC[C@@H]2CN1Cc1ccc(Cl)cc1 returned Env fusion inh 23.2, miR-122 sensor 7.0, MITF act 7.1, esBAF inh -0.3 and Wnt act -2.8.
For CCc1ccc([C@H]2[C@@H]3C(=O)C[C@@H]4C(=O)N(CC)C(=O)[C@@H]4[C@@H]3CN2S(=O)(=O)c2ccc(C)cc2)cc1 the results were Env fusion inh 53.9, miR-122 sensor -2.6, esBAF inh -1.6 and Wnt act -1.7.
For C[C@H]1CN([C@@H](C)CO)C(=O)c2cc(-c3ccc(F)cc3)cnc2O[C@H]1CN(C)CC1CCCCC1 the results were Env fusion inh 18.8[16.7 µM], miR-122 sensor -7.7[16.7 µM] and esBAF inh -3.3.
For CCCCOc1ccc(-c2nnc(N)s2)cc1 the results were Env fusion inh -0.9, MITF act 36.0 and Wnt act 9.4.
`CCCC(=O)Nc1ccc2c(c1)C(=O)N(C)C[C@@H](OC)[C@H](C)CN(CCc1ccccc1)[C@@H](C)CO2` gave miR-122 sensor -8.4[16.7 µM] and esBAF inh 1.5.
For Cn1c(C(=O)NCCC2=CCCCC2)cc2c(=O)n3ccccc3nc21 the results were Env fusion inh -43.6, miR-122 sensor 0.8, MITF act 64.8 and esBAF inh 44.1*.
CCc1c(C)nc(Nc2nc(C)c3ccc(OC)cc3n2)[nH]c1=O was read as miR-122 sensor -4.9, MITF act 53.2, esBAF inh 23.2 and Wnt act 5.7.
COc1cccc2sc(N)nc12 was read as miR-122 sensor -4.2, MITF act 7.2, esBAF inh 0.7 and Wnt act 7.9.
`O=C(Nc1ccc(F)cc1)Nc1ccc2c(c1)[C@H]1C[C@@H](CC(=O)N3CCCCC3)O[C@H](CO)[C@H]1O2` gave Env fusion inh 83.1*[16.7 µM], miR-122 sensor -1.0[16.7 µM] and esBAF inh 5.8.
`Cn1nccc1C(=O)N/N=C/c1c(O)ccc2ccccc12` gave Env fusion inh 65.8*, miR-122 sensor 6.3, MITF act -69.7, esBAF inh -69.4 and Wnt act 2.9.
For Cc1cccc(N=O)n1 the results were Env fusion inh -5.5 and Wnt act -1.8.
